{
  "source": "paper PMC4336329",
  "about": "(PLoS ONE, 2015)",
  "note": "Among all 310,000 compounds or so, about 14,000 (4.5%) showed an effect of 50% or more. Effects have a minus sign here. For the sample, strong results were picked, then their nearest neighbours and some compounds at random.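 Also: peak tail current of the secondary pulse compared with the same well before compound.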",
  "data": [
    {"molecular_target": "human ether-à-go-go-related gene (hERG) potassium channel (human, UniProt Q12809)", "sequence (Q12809 whole entry, looked up)": "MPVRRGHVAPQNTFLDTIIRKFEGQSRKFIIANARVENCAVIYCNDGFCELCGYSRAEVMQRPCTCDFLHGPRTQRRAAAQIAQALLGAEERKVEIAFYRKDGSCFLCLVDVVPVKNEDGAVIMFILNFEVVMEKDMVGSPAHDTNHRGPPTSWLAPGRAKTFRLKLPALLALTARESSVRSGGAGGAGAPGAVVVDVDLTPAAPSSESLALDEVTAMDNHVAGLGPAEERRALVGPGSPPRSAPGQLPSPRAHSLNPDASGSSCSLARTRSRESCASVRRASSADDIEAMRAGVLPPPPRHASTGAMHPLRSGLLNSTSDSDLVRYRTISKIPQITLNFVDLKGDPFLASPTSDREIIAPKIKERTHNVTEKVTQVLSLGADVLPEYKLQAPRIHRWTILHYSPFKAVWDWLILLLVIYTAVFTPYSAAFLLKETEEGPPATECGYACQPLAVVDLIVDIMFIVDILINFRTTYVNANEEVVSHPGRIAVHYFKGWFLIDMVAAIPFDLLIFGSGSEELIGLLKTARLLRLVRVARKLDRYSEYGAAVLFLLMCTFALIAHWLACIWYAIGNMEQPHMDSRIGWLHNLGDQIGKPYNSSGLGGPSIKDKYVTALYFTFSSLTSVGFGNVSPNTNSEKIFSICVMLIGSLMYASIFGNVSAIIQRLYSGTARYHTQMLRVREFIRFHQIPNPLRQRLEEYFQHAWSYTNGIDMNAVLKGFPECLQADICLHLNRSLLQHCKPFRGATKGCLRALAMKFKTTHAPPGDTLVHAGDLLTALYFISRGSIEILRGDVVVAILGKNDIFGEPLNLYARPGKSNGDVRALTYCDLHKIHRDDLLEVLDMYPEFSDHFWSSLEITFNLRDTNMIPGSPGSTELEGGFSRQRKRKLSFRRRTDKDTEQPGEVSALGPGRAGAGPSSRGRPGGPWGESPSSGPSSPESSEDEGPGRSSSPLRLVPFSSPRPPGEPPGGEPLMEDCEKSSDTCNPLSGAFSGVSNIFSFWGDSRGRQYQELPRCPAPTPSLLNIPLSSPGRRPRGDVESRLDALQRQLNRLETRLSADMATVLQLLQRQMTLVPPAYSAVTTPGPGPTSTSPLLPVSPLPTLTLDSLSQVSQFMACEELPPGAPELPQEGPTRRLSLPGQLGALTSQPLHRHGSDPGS", "experiment": "primary screen, population patch clamp on CHO cells stably expressing hERG; higher = less effect of the substance", "units": {"hERG current change (%, negative = inhibition) at 10uM": "%"}, "values": [
      {"molecule": "O=C1c2ccccc2NC(c2ccccc2)N1Cc1ccccc1", "note": "(centres unmarked)", "hERG current change (%, negative = inhibition) at 10uM": -35.2},
      {"molecule": "CCOc1cc(/C=C2/NC(=O)N(CC(=O)OC)C2=O)ccc1O", "hERG current change (%, negative = inhibition) at 10uM": 3.71},
      {"molecule": "CC(=O)Nc1ccc(NC(=O)CC(C)n2ccnc2)cc1", "note": "(centres unmarked)", "hERG current change (%, negative = inhibition) at 10uM": 7.66},
      {"molecule": "CCOC(=O)C1CCCN(CCC(=O)Nc2ccc(C)cc2)C1.Cl", "note": "(centres unmarked)", "hERG current change (%, negative = inhibition) at 10uM": -30.4},
      {"molecule": "CCOC(=O)C1CCCN(CCC(=O)Nc2cc(C)ccc2C)C1.Cl", "note": "(centres unmarked)", "hERG current change (%, negative = inhibition) at 10uM": -67.2},
      {"molecule": "CC(C)CC(C(=O)NC1CCCC1)N(Cc1cccs1)C(=O)c1snc(C(N)=O)c1N", "note": "(centres unmarked)", "hERG current change (%, negative = inhibition) at 10uM": -40.5},
      {"molecule": "Cc1ccc(C2CC(=O)Nc3c2ccc2ccccc32)cc1[N+](=O)[O-]", "note": "(centres unmarked)", "hERG current change (%, negative = inhibition) at 10uM": 6.65},
      {"molecule": "O=C(NCC1CCCN(C(=O)CN2CCCCC2)C1)c1ccccc1Cl", "note": "(centres unmarked)", "hERG current change (%, negative = inhibition) at 10uM": 13},
      {"molecule": "O=C(c1ccco1)N1CCN(C2=NS(=O)(=O)c3ccccc32)CC1", "hERG current change (%, negative = inhibition) at 10uM": -3.13},
      {"molecule": "Cc1ccccc1-c1nnc(CN2CCN(C(=O)c3ccco3)CC2)o1", "hERG current change (%, negative = inhibition) at 10uM": -14.2},
      {"molecule": "Cc1ccc(-n2cc(CN3CCN(c4ccccn4)CC3)c(-c3ccc(F)cc3)n2)cc1", "hERG current change (%, negative = inhibition) at 10uM": 11.2},
      {"molecule": "CC(=O)c1ccc(S(=O)(=O)N2CCN(CC(=O)Nc3ccccc3C(=O)NC3CC3)CC2)cc1", "hERG current change (%, negative = inhibition) at 10uM": -75.4},
      {"molecule": "COc1cc(N2C(=O)CC(=O)NC2=O)cc(OC)c1OC", "hERG current change (%, negative = inhibition) at 10uM": 17.1},
      {"molecule": "Cc1csc(NC(=O)c2c(-c3c(F)cccc3Cl)noc2C)n1", "hERG current change (%, negative = inhibition) at 10uM": -10.9},
      {"molecule": "CC1CCCCC12NC(=O)N(CC(=O)NCCc1ccc(F)cc1)C2=O", "note": "(centres unmarked)", "hERG current change (%, negative = inhibition) at 10uM": -19.7},
      {"molecule": "CC(Oc1ccc(Br)cc1)C(=O)O/N=C(\\N)c1ccncc1", "note": "(centres unmarked)", "hERG current change (%, negative = inhibition) at 10uM": 5.16},
      {"molecule": "O=C(CN1C(=O)NC2(CCCC2)C1=O)N1CCN(S(=O)(=O)c2ccccc2[N+](=O)[O-])CC1", "hERG current change (%, negative = inhibition) at 10uM": 7.61},
      {"molecule": "C/C(=N/NC(=O)c1cc(C(C)C)[nH]n1)c1cccs1", "hERG current change (%, negative = inhibition) at 10uM": 7.16},
      {"molecule": "O=C(Nc1ccc(S(=O)(=O)N2CCCC2)cc1)c1ccc2c(=O)n3c(nc2c1)CCCCC3", "hERG current change (%, negative = inhibition) at 10uM": 9.23},
      {"molecule": "CCOc1ncccc1C(=O)OCC(=O)Nc1ccc(C)c(S(=O)(=O)N2CCOCC2)c1", "hERG current change (%, negative = inhibition) at 10uM": -27},
      {"molecule": "CCOc1ccc(NC2=NCC(=O)N2Cc2cccs2)cc1.Cl", "hERG current change (%, negative = inhibition) at 10uM": -1.9},
      {"molecule": "COc1ccc2[nH]c(=O)c(CN(C(C)=O)c3ccc(C)cc3C)cc2c1", "hERG current change (%, negative = inhibition) at 10uM": 1.02},
      {"molecule": "OCC1(Cc2cccc(F)c2)CCN(Cc2ccc3cccc(F)c3n2)CC1", "hERG current change (%, negative = inhibition) at 10uM": -64.7},
      {"molecule": "Cc1cc(C)n(-c2nc(N(C)C)nc(N3CCOCC3)n2)n1", "hERG current change (%, negative = inhibition) at 10uM": -6.78},
      {"molecule": "COCC(C)n1c(SCC(=O)Nc2oc(C)c3c(C)n[nH]c(=O)c23)nc2ccccc2c1=O", "note": "(centres unmarked)", "hERG current change (%, negative = inhibition) at 10uM": 6.9},
      {"molecule": "N#Cc1ccc(CSc2nnc(-c3cccs3)n2-c2ccccc2)cc1", "hERG current change (%, negative = inhibition) at 10uM": -72.7},
      {"molecule": "CCO[C@@H]1OC(C(=O)N2CCN(C)CC2)=C[C@H](c2ccc(C(F)(F)F)cc2)[C@H]1CCCO", "hERG current change (%, negative = inhibition) at 10uM": -1.51},
      {"molecule": "COc1ccc(NC(=O)c2ccc([N+](=O)[O-])o2)cc1", "hERG current change (%, negative = inhibition) at 10uM": 11.1},
      {"molecule": "CCOc1ccc(S(=O)(=O)Nc2cccc(C(=O)NCC(c3ccccc3)N(C)C)c2)cc1", "note": "(centres unmarked)", "hERG current change (%, negative = inhibition) at 10uM": -12},
      {"molecule": "Cc1noc(C)c1S(=O)(=O)N1CCCC(C(=O)Nc2ccc(Cl)cn2)C1", "note": "(centres unmarked)", "hERG current change (%, negative = inhibition) at 10uM": -26},
      {"molecule": "CCNC(=O)COc1ccc(/C=C2\\COc3ccccc3C2=O)cc1OC", "hERG current change (%, negative = inhibition) at 10uM": -71.8},
      {"molecule": "COc1ccc2c(c1)c(=O)c(C(=O)c1ccc(C)cc1)cn2CC(=O)Nc1ccc(F)cc1", "hERG current change (%, negative = inhibition) at 10uM": -10.1},
      {"molecule": "Cc1nn(CC(=O)NCc2ccccn2)c(C)c1[N+](=O)[O-]", "hERG current change (%, negative = inhibition) at 10uM": -10.9},
      {"molecule": "CCCCc1cn([C@@H](CCCCN)C(=O)N2CCNCC2)nn1.Cl", "hERG current change (%, negative = inhibition) at 10uM": 18.8},
      {"molecule": "O=S(=O)(NCC(c1cccnc1)N1CCOCC1)c1cccs1", "note": "(centres unmarked)", "hERG current change (%, negative = inhibition) at 10uM": -10.9},
      {"molecule": "COc1ccccc1NC(=O)Cn1nc(-c2ccncc2)nc1SCC(=O)NC1CCCC1", "hERG current change (%, negative = inhibition) at 10uM": -20.2},
      {"molecule": "COc1cc(C(C)=O)ccc1OCC(O)CN1CCN(c2ccc(F)cc2)CC1", "note": "(centres unmarked)", "hERG current change (%, negative = inhibition) at 10uM": -39},
      {"molecule": "CCN1CCN(c2oc(-c3ccc([N+](=O)[O-])cc3)nc2C#N)CC1", "hERG current change (%, negative = inhibition) at 10uM": -53.1},
      {"molecule": "CC(C)Nc1nnc(SCC(=O)N2CCN(C(=O)c3ccco3)CC2)s1", "hERG current change (%, negative = inhibition) at 10uM": -2.72},
      {"molecule": "CCC1=NN(C(=O)c2ccc(C)cc2)C(O)(c2ccc(Br)cc2)C1", "note": "(centres unmarked)", "hERG current change (%, negative = inhibition) at 10uM": -10.7},
      {"molecule": "COC(=O)c1ccc(-c2noc(CN(Cc3nccn3C)C(C)C)n2)cc1", "hERG current change (%, negative = inhibition) at 10uM": -37}
    ]}
  ]
}
